This excerpt belongs to a sample that is enriched for the strongest signals.
Tests used:
Assay in all cases: glycan array binding signal (z-score within array); higher = stronger binding
Conditions in all cases: glycan notation: IUPAC condensed, linker removed
[1] = target: Fuc(a1-2)Gal(b1-3)GlcNAc(b1-2)Man(a1-3)[Fuc(a1-2)Gal(b1-3)GlcNAc(b1-2)Man(a1-6)]Man(b1-4)GlcNAc(b1-4)[Fuc(a1-6)]GlcNAc
In short: (§1)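 The Consortium for Functional Glycomics database supplied 3228 glycan arrays, of which those lacking an available protein sequence were dropped. The binding signal, a within-array Z-score, was averaged across arrays of the same protein sequence and across linkers. Negative scores can be read as non-binding.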

[2] = target: Fuc(a1-2)Gal(b1-4)[Fuc(a1-3)]GlcNAc
In short: as §1

[3] = target: Fuc(a1-2)Gal(b1-4)[Fuc(a1-3)]GlcNAc(b1-2)Man(a1-3)[Fuc(a1-2)Gal(b1-4)[Fuc(a1-3)]GlcNAc(b1-2)Man(a1-6)]Man(b1-4)GlcNAc(b1-4)[Fuc(a1-6)]GlcNAc
In short: as §1

Fuc(a1-2)[Gal(a1-3)]Gal = target: Fuc(a1-2)[Gal(a1-3)]Gal
In short: as §1

[4] = target: Fuc(a1-2)[GalNAc(a1-3)]Gal(b1-3)GlcNAc(b1-2)Man(a1-3)[Fuc(a1-2)[GalNAc(a1-3)]Gal(b1-3)GlcNAc(b1-2)Man(a1-6)]Man(b1-4)GlcNAc(b1-4)GlcNAc
In short: as §1

[5] = target: Fuc(a1-2)[GalNAc(a1-3)]Gal(b1-3)GlcNAc(b1-2)Man(a1-3)[Fuc(a1-2)[GalNAc(a1-3)]Gal(b1-3)GlcNAc(b1-2)Man(a1-6)]Man(b1-4)GlcNAc(b1-4)[Fuc(a1-6)]GlcNAc
In short: as §1

[6] = target: Fuc(a1-2)[GalNAc(a1-3)]Gal(b1-3)GlcNAc(b1-6)GalNAc
In short: as §1

[7] = target: Fuc(a1-3)[Gal(b1-4)]GlcNAc6S
In short: as §1

[8] = target: Gal(a1-3)Gal(b1-3)GlcNAc(b1-2)Man
In short: as §1

[9] = target: Gal(a1-4)Gal(b1-4)GlcNAc(b1-2)Man(a1-3)[Gal(a1-4)Gal(b1-4)GlcNAc(b1-2)Man(a1-6)]Man(b1-4)GlcNAc(b1-4)GlcNAc
In short: as §1

Gal(b1-3)Gal = target: Gal(b1-3)Gal
In short: as §1

[10] = target: Gal(b1-3)GlcNAc(b1-2)Man(a1-3)[Gal(b1-3)GlcNAc(b1-2)Man(a1-6)]Man(b1-4)GlcNAc(b1-4)[Fuc(a1-6)]GlcNAc
In short: as §1

[11] = target: Gal(b1-3)GlcNAc(b1-2)Man(a1-3)[GlcNAc(b1-4)][Gal(b1-3)GlcNAc(b1-2)Man(a1-6)]Man(b1-4)GlcNAc(b1-4)GlcNAc
In short: as §1

[12] = target: Gal(b1-4)GalNAc(a1-3)[Fuc(a1-2)]Gal(b1-4)GlcNAc
In short: as §1

Gal(b1-4)GlcNAc(b1-2)Man = target: Gal(b1-4)GlcNAc(b1-2)Man
In short: as §1

[13] = target: Gal(b1-4)GlcNAc(b1-2)Man(a1-3)[GlcNAc(b1-2)Man(a1-6)]Man(b1-4)GlcNAc(b1-4)GlcNAc
In short: as §1

[14] = target: Gal(b1-4)GlcNAc(b1-2)[Gal(b1-4)GlcNAc(b1-4)]Man(a1-3)[Gal(b1-4)GlcNAc(b1-2)Man(a1-6)]Man(b1-4)GlcNAc(b1-4)GlcNAc
In short: as §1

[15] = target: Gal(b1-4)GlcNAc(b1-3)Gal(b1-4)GlcNAc(b1-2)Man(a1-3)[Gal(b1-4)GlcNAc(b1-3)Gal(b1-4)GlcNAc(b1-2)Man(a1-6)]Man(b1-4)GlcNAc(b1-4)[Fuc(a1-6)]GlcNAc
In short: as §1

[16] = target: Gal(b1-4)GlcNAc(b1-3)Gal(b1-4)GlcNAc(b1-3)Gal(b1-4)GlcNAc(b1-3)Gal(b1-4)GlcNAc(b1-2)Man(a1-3)[Gal(b1-4)GlcNAc(b1-3)Gal(b1-4)GlcNAc(b1-3)Gal(b1-4)GlcNAc(b1-3)Gal(b1-4)GlcNAc(b1-2)Man(a1-6)]Man(b1-4)GlcNAc(b1-4)[Fuc(a1-6)]GlcNAc
In short: as §1

[17] = target: Gal(b1-4)GlcNAc(b1-3)Gal(b1-4)GlcNAc(b1-3)Gal(b1-4)GlcNAc(b1-3)Gal(b1-4)GlcNAc(b1-3)Gal(b1-4)GlcNAc(b1-2)Man(a1-3)[Gal(b1-4)GlcNAc(b1-3)Gal(b1-4)GlcNAc(b1-3)Gal(b1-4)GlcNAc(b1-3)Gal(b1-4)GlcNAc(b1-3)Gal(b1-4)GlcNAc(b1-2)Man(a1-6)]Man(b1-4)GlcNAc(b1-4)[Fuc(a1-6)]GlcNAc
In short: as §1

[18] = target: Gal(b1-4)GlcNAc(b1-6)GalNAc
In short: as §1

Gal3S(b1-3)GalNAc = target: Gal3S(b1-3)GalNAc
In short: as §1

Gal3S(b1-3)GlcNAc = target: Gal3S(b1-3)GlcNAc
In short: as §1

Gal3S(b1-4)Glc = target: Gal3S(b1-4)Glc
In short: as §1

[19] = target: GalNAc(b1-3)Gal(a1-4)Gal(b1-4)GlcNAc
In short: as §1

GalNAc3S(b1-4)GlcNAc = target: GalNAc3S(b1-4)GlcNAc
In short: as §1

[20] = target: GlcNAc(a1-4)Gal(b1-4)GlcNAc(b1-3)Gal(b1-4)GlcNAc(b1-3)Gal(b1-4)GlcNAc
In short: as §1

[21] = target: GlcNAc(b1-2)[GlcNAc(b1-4)]Man(a1-3)[GlcNAc(b1-2)Man(a1-6)]Man(b1-4)GlcNAc(b1-4)GlcNAc
In short: as §1

[22] = target: GlcNAc(b1-2)[GlcNAc(b1-6)]Man(a1-6)[GlcNAc(b1-4)][GlcNAc(b1-2)Man(a1-3)]Man(b1-4)GlcNAc(b1-4)GlcNAc
In short: as §1

[23] = target: GlcNAc(b1-3)Gal(b1-4)GlcNAc(b1-6)[Gal(b1-3)]GalNAc
In short: as §1

B1: cFel (Cyprinus carpio), P68512 (protein)
chain: LDCTVIDGNLKQIDAGSGSVVGVNNLNETFVLIDNVFTKISGSLKHFSVGPAGQLGVNTANNIFKYQSGGFVQLAGLLKQVDAGGDQIIAGVNMYDDIYCLNMDANNKWPSSNTPWVQINGKLKYYSCGPYSCWGVNSNDQIFIMKDVSSNVCSGSGSFINIPGLLSMIEVATDGSVFGVNSQGNLYQRTGVTRSKPDGTDWISMVACPNGHKHVSFDLGVLWLVCVDGSIRKCILTD
- glycan array binding signal (z-score) [1]: -0.998
- glycan array binding signal (z-score) [2]: 0.152
- glycan array binding signal (z-score) [3]: 3.47
- glycan array binding signal (z-score) (Fuc(a1-2)[Gal(a1-3)]Gal): 2.61
- glycan array binding signal (z-score) [4]: 0.309
- glycan array binding signal (z-score) [5]: 3.12
- glycan array binding signal (z-score) [6]: 2.93
- glycan array binding signal (z-score) [7]: 0.043
- glycan array binding signal (z-score) [8]: 0.809
- glycan array binding signal (z-score) [9]: -0.901
- glycan array binding signal (z-score) (Gal(b1-3)Gal): -0.479
- glycan array binding signal (z-score) [10]: -1.57
- glycan array binding signal (z-score) [11]: 3.37
- glycan array binding signal (z-score) [12]: 0.995
- glycan array binding signal (z-score) (Gal(b1-4)GlcNAc(b1-2)Man): 0.263
- glycan array binding signal (z-score) [13]: 0.271
- glycan array binding signal (z-score) [14]: 3.29
- glycan array binding signal (z-score) [15]: -0.29
- glycan array binding signal (z-score) [16]: -0.084
- glycan array binding signal (z-score) [17]: 1.98
- glycan array binding signal (z-score) [18]: 1.54
- glycan array binding signal (z-score) (Gal3S(b1-3)GalNAc): -0.627
- glycan array binding signal (z-score) (Gal3S(b1-3)GlcNAc): -0.636
- glycan array binding signal (z-score) (Gal3S(b1-4)Glc): 1.24
- glycan array binding signal (z-score) [19]: 4.96
- glycan array binding signal (z-score) (GalNAc3S(b1-4)GlcNAc): -0.547
- glycan array binding signal (z-score) [20]: -0.344
- glycan array binding signal (z-score) [21]: -0.869
- glycan array binding signal (z-score) [22]: -0.817
- glycan array binding signal (z-score) [23]: 1.15

Source: the supplement of paper PMC8728848
